The text below walks through data of PubChem BioAssay.

As usually defined, the inhibition is the drop in the measured response relative to a control, in per cent.

A short description of experiment [1]: inhibitors of TNFa-induced NFkB p65 translocation, primary screen, imaging, HUVEC, MLSMR starter and 10KST1 sets (AID 438).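 For inhibition: signal is the nuclear over cytoplasmic p65 intensity ratio per well.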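 Note: compound added about 3h40 before a 20 min TNFalpha stimulation.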 Conditions: HUVEC TNFa-induced p65 nuclear translocation; cell count: measured here: nuclei count (cytotoxicity indicator), at 2.08 µM; inhibition: at 2 µM, stronger effect = higher value, 0% TNFa-plus-vehicle, 100% no-TNFa wells.
Experiment [2] is described as follows: reduction of polyQ htt aggregates in cells – imaging, exon1htt(103Q)mCFP cells, high-content imaging, primary screen (AID 483;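 active = visual image review flags a hit and inhibition of aggregation exceeds 20%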;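 note: compound exposure lasted 3 days before fixation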;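 for nuclei count: percent of the per-plate median nuclei count of sample wells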). Conditions: exon1htt(103Q)mCFP cell line, aggregate imaging, at 2 µM; inhibition of aggregation: stronger effect = higher value; nuclei count: measured here: cell count, toxicity.
Experiment [3] is described as follows: endothelial E-selectin expression blockers – imaging, HUVEC, immunofluorescence, MLSMR starter and 10KST1 sets, primary screen (AID 487;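 active = visually confirmed hit in the image check and inhibition above 20%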;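 for inhibition: signal is fraction of cell area covered by stained E-selectin grains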;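 for nuclei count: 100% = median nuclei count of all wells on the same plate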). As to conditions: HUVEC TNFalpha-induced E-selectin immunofluorescence imaging, at 2 µM; inhibition: stronger effect = higher value; nuclei count: measured here: cell number, toxicity.
In experiment [4] the target is Voltage-gated potassium channel subunit beta-2 (Rattus norvegicus) (UniProt P62483). The experiment in a line: inhibitors of rat Kvbeta2 reductase activity – biochemical, NADPH fluorescence, primary screen (AID 622;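 active = fluorescence slope higher than the sample average by over 3 SD, cut at about -0.22 in these data, passing the limit was not always enough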;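 note: slope of raw intensity against log time taken from 70 to 1610 s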). As to conditions: recombinant KvBeta, 4-cyanobenzaldehyde reduction, at 10 µM, stronger effect = higher value.
Voltage-gated potassium channel subunit beta-2 (Rattus norvegicus), sequence (P62483 whole entry, looked up): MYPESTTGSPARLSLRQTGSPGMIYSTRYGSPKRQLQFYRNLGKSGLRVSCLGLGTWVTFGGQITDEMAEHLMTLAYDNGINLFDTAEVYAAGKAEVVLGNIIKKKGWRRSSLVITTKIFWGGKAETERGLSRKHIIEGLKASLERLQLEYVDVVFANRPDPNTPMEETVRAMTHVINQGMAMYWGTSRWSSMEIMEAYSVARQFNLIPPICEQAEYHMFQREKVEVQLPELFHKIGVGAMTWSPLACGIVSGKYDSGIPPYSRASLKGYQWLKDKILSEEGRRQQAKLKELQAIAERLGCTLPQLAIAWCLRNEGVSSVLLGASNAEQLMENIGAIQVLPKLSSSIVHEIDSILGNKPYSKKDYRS
Experiment [5] shares this target. Put plainly: enhancers of rat Kvbeta2 NADPH turnover – biochemical, NADPH fluorescence, primary screen (AID 623;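 active = NADPH fluorescence slope more negative than the mean of all samples by about 3 SD, 99.7% confidence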;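 note: fluorescence intensity change per second fitted from 20 to 320 s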). As to conditions: Recombinant KvBeta, NADPH fluorescence decrease slope, 10 min; at 10 µM; stronger effect = lower value.
For experiment [6], the target named is Alpha-2C adrenergic receptor (Homo sapiens) (UniProt P18825). The experiment in a line: compounds altering alpha2C-coupled GIRK flux – cell-based, HEK293 alpha2C/GIRK1/2, thallium flux, primary screen (AID 624;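 active = fluorescence slope after compound addition differing from the mean of all screened samples at 99.7% confidence, in either direction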;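 note: slope of fluorescence ratio to pre-addition baseline per second over 15 to 24 s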). Conditions: thallium flux BTC fluorescence, at 10 µM, actives lie on both sides.
Alpha-2C adrenergic receptor (Homo sapiens), sequence (P18825 whole entry, looked up): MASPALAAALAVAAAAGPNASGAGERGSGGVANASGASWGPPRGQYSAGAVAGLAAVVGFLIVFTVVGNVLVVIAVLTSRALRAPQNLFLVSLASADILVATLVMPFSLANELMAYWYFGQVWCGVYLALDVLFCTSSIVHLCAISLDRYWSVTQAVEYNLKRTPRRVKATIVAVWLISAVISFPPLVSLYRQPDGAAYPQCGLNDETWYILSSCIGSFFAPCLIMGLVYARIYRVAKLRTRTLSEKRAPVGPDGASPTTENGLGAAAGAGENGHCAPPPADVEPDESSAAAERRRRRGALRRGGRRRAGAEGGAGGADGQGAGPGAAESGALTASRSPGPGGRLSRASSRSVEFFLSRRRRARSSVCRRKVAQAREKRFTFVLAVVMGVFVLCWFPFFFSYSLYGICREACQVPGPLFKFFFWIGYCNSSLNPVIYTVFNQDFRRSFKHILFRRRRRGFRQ
A short description of experiment [7]: blockers of RIG-like receptor reporter activation – cell-based, Sendai virus stimulus, luciferase, 10K MLSCN set, TLR/RLR signaling modifier project, primary screen (AID 602276;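 active = inhibition at or above 50% at 10 µM; inactive = inhibition below 50%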;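 note: firefly luciferase from ISG56 promoter only with Renilla not read in this screen; 0% = Sendai virus plus DMSO and 100% = medium plus DMSO without virus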). Conditions: HEK293 RL24 IRF3 luciferase reporter, at 10 µM, stronger effect = higher value.
Experiment [8] is described as follows: TLR3 IRF3 reporter activation blockers – cell-based, poly I:C stimulus, luciferase, 10K MLSCN set, primary screen (AID 602277;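 active = inhibition of the reporter signal at or above 50%; inactive = inhibition below 50%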). Conditions: HEK293-TLR3 RL24 IRF3 luciferase reporter, at 10 µM, stronger effect = higher value. Background: A reporter such as luciferase makes a cellular process visible.

Active and inactive are the calls of the source.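 Rule for the calls, unless noted: active = inhibition above 20% together with a positive visual image hit; inconclusive = visual image hit but inhibition not above 20%; inactive = no visual image hit.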

Take `COCc1cc(C)nc(Nc2ccc(C)cc2C)c1C#N`: the cell count in experiment [1] came to 635. The inhibition is -12.3% (inactive) in experiment [1], 24.1% (inactive) in experiment [3], -5.46% (inactive) in experiment [7] and 12.7% (inactive) in experiment [8]. Further, in experiment [2], the inhibition of aggregation was -34.1% (inactive). Further, the figures for the nuclei count in experiment [2] and in experiment [3] were 113% and 120%, respectively. Also, the fluorescence slope in experiment [4] is -0.461 (inactive). Besides, the NADPH fluorescence slope in experiment [5] is 5.1e-08 (inactive). Also, the slope in experiment [6] was 0.00615 (inactive).
Consider `CC(=O)N(c1ccc(Br)cc1)C1C=CS(=O)(=O)C1` (centres undefined), for which the cell count in experiment [1] turned out to be 476. For the same compound, the inhibition was 3.9% (inactive) in experiment [1], -13.7% (inactive) in experiment [3], 13.8% (inactive) in experiment [7] and 30% (inactive) in experiment [8]. The inhibition of aggregation in experiment [2] is 25.9% (inactive). Besides, the nuclei count in experiment [2] was 49.7%; in experiment [3], 102%. Besides, in experiment [4], the fluorescence slope was -0.551 (inactive). In experiment [5], the NADPH fluorescence slope is -4.3e-05 (inactive). The slope in experiment [6] was 0.00701 (inactive).
On to `C=CCc1ccccc1OCC(O)CN1CCN(Cc2ccc3c(c2)OCO3)CC1` (centres undefined), for which the cell count in experiment [1] came to 321. The inhibition is 4.5% (inactive) in experiment [1], -2% (inactive) in experiment [3], 10.6% (inactive) in experiment [7] and 1.32% (inactive) in experiment [8]. The inhibition of aggregation in experiment [2] is -3.4% (inactive). Also, the nuclei count is 91.2% in experiment [2] and 91.6% in experiment [3]. In experiment [4], the fluorescence slope is -0.457 (inactive). Moreover, in experiment [5], the NADPH fluorescence slope was 1.5e-05 (inactive). The slope in experiment [6] was 0.0057 (inactive).
`CCn1c(SCC(=O)Nc2cc(C)on2)nc2sc3c(c2c1=O)CCCC3`: the cell count in experiment [1] is 470. Further, the inhibition in experiment [1] was -16.6% (inactive); in experiment [3], -26.9% (inactive); in experiment [7], -5.69% (inactive); in experiment [8], 98.9% (active). Moreover, the inhibition of aggregation in experiment [2] was 4% (inactive). In addition, the nuclei count was determined as 118% in experiment [2] and 110% in experiment [3]. The fluorescence slope in experiment [4] is -0.4 (inactive). The NADPH fluorescence slope in experiment [5] is 1.4e-06 (inactive). Also, the slope in experiment [6] is 0.00722 (inactive).
For `CCC(C)OC(=O)c1[nH]c2c(c1C)C(=O)CC(c1ccc(N(C)C)cc1)C2` (centres undefined), in experiment [1], the cell count was determined as 717. The inhibition in experiment [1] was -3.2% (inactive); in experiment [3], -31.4% (inactive); in experiment [7], -57.4% (inactive); in experiment [8], -143% (inactive). Besides, in experiment [2], the inhibition of aggregation was -40.7% (inactive). Moreover, the figures for the nuclei count in experiment [2] and in experiment [3] were 108% and 125%, respectively. In experiment [4], the fluorescence slope is -0.506 (inactive). Besides, the NADPH fluorescence slope in experiment [5] was -3.4e-06 (inactive). Moreover, the slope in experiment [6] is 0.00616 (inactive).
For `O=C(O)CCC1(C(=O)O)OCCc2ccccc21` (centres undefined), the cell count in experiment [1] came out at 470. For the same compound, the inhibition in experiment [1] is 2.9% (inactive); in experiment [3] it was -99.4% (inactive); in experiment [7], 8.34% (inactive); in experiment [8], 17.4% (inactive). The inhibition of aggregation in experiment [2] is -4.2% (inactive). Further, the nuclei count in experiment [2] was 99.2%; in experiment [3], 118%. In addition, the fluorescence slope in experiment [4] is -0.599 (inactive). In addition, the NADPH fluorescence slope in experiment [5] is -3.7e-05 (inactive). For the same compound, the slope in experiment [6] is 0.00588 (inactive).
In the case of `CCc1nccn1S(=O)(=O)c1ccc(C)c(C)c1`, the cell count in experiment [1] is 603. Further, the inhibition in experiment [1] is -11.5% (inactive); in experiment [3] it was -33% (inactive); in experiment [7], 7.1% (inactive); in experiment [8], 12.9% (inactive). In addition, the inhibition of aggregation in experiment [2] was 7% (inactive). For the same compound, the nuclei count in experiment [2] is 94%; in experiment [3], 117%. The fluorescence slope in experiment [4] is -0.618 (inactive). In addition, the NADPH fluorescence slope in experiment [5] was -5.2e-05 (inactive). In experiment [6], the slope is 0.00545 (inactive).
On to `CCN(CCNC(=O)C1CCN(S(=O)(=O)c2cccc3cccnc23)CC1)c1ccccc1`, for which, in experiment [1], the cell count came out at 614. The inhibition in experiment [1] is 5.8% (inactive); in experiment [3], 2.5% (inactive); in experiment [7], 11.9% (inactive); in experiment [8], 12.7% (inactive). Also, the inhibition of aggregation in experiment [2] is -11% (inactive). The figures for the nuclei count in experiment [2] and in experiment [3] were 112% and 108%, respectively. In addition, the fluorescence slope in experiment [4] is -0.569 (inactive). In addition, in experiment [5], the NADPH fluorescence slope is 2.5e-05 (inactive). Also, in experiment [6], the slope is 0.00561 (inactive).
Consider `COC(=O)C1C(=O)C2=C(CC1C)NC(=O)CC2c1ccccc1` (centres undefined), for which, in experiment [1], the cell count came to 285. Moreover, the inhibition is -14.6% (inactive) in experiment [1], 48.6% (inactive) in experiment [3], 9.64% (inactive) in experiment [7] and 22.4% (inactive) in experiment [8]. Also, the inhibition of aggregation in experiment [2] was 14.6% (inactive). The nuclei count was determined as 92.8% in experiment [2] and 80.1% in experiment [3]. Besides, in experiment [4], the fluorescence slope was -0.388 (inactive). Moreover, the NADPH fluorescence slope in experiment [5] was -4.9e-05 (inactive). For the same compound, in experiment [6], the slope was 0.00369 (inactive).
For `CCCN1C(=O)c2cc(C(=O)O)ccc2C1O` (centres undefined), the cell count in experiment [1] came to 817. The inhibition in experiment [1] was 8.1% (inactive); in experiment [3], -95.2% (inactive); in experiment [7], 4.49% (inactive); in experiment [8], 13.6% (inactive). Also, the inhibition of aggregation in experiment [2] is 21.4% (inactive). For the same compound, the values for the nuclei count in experiment [2] and in experiment [3] were 103% and 118%, respectively. Besides, in experiment [4], the fluorescence slope is -0.514 (inactive). For the same compound, in experiment [5], the NADPH fluorescence slope was -2.2e-05 (inactive). Besides, the slope in experiment [6] was 0.00732 (inactive).
`CCOC(=O)CSc1nc2ccccc2n1CC(=O)N1CCN(c2ccccc2)CC1`: the cell count in experiment [1] worked out at 436. Moreover, the inhibition in experiment [1] was 14.9% (inactive); in experiment [3] it was 50.8% (inactive); in experiment [7], -4.03% (inactive); in experiment [8], 1.41% (inactive). Further, the inhibition of aggregation in experiment [2] is 7.6% (inactive). The results for the nuclei count in experiment [2] and in experiment [3] were 98% and 99.5%, respectively. Also, in experiment [4], the fluorescence slope is -0.569 (inactive). Further, in experiment [5], the NADPH fluorescence slope was 2.2e-05 (inactive). In experiment [6], the slope is 0.00504 (inactive).
Consider `COc1cccc(-n2c(CNc3ccc(F)cc3)nnc2SCC(N)=O)c1`, for which the cell count in experiment [1] turned out to be 475. The inhibition in experiment [1] is 1.9% (inactive); in experiment [3], -32.3% (inactive); in experiment [7] it was 15.9% (inactive); in experiment [8], 24% (inactive). The inhibition of aggregation in experiment [2] is -17% (inactive). Moreover, the nuclei count in experiment [2] was found to be 113%; in experiment [3] it was 76.1%. For the same compound, in experiment [4], the fluorescence slope was -0.49 (inactive). For the same compound, the NADPH fluorescence slope in experiment [5] was -1.9e-05 (inactive). In experiment [6], the slope was 0.00474 (inactive).
As for `Cc1ccc(S(=O)(=O)N2CCCC(c3nnc4n3-c3ccccc3SC4)C2)cc1` (centres undefined), the cell count in experiment [1] worked out at 431. Further, the inhibition was 3.4% (inactive) in experiment [1], -34% (inactive) in experiment [3], 16.2% (inactive) in experiment [7] and 19.1% (inactive) in experiment [8]. In addition, the inhibition of aggregation in experiment [2] was 4.2% (inactive). Also, the nuclei count in experiment [2] amounted to 95.7%; in experiment [3], 103%. Moreover, the fluorescence slope in experiment [4] is -0.67 (inactive). For the same compound, the NADPH fluorescence slope in experiment [5] is -3.6e-05 (inactive). Further, in experiment [6], the slope is 0.00342 (inactive).
As to `O=C(Nc1ccc2c(c1)OCCO2)NC1CCCCC1`, the cell count in experiment [1] turned out to be 379. The inhibition was 0.5% (inactive) in experiment [1], -33.5% (inactive) in experiment [3], -28.7% (inactive) in experiment [7] and -68.9% (inactive) in experiment [8]. Further, the inhibition of aggregation in experiment [2] is 20.1% (inactive). For the same compound, the nuclei count is 58.3% in experiment [2] and 102% in experiment [3]. For the same compound, the fluorescence slope in experiment [4] was -0.487 (inactive). Also, in experiment [5], the NADPH fluorescence slope was -1.2e-05 (inactive). Moreover, the slope in experiment [6] is 0.00607 (inactive).
